In ChEMBL document CHEMBL3988442, “University of Dundee, Small-Polar-MMV Screening Library” (2021) one finds Percent Effect data, which are given here for eight molecules.

Each structure is given as a SMILES string. For some of these results: Potency and affinity values are given separately.

Common to all, as to design: scale not given: direction of the effect not stated beside the values
The target of assay [1] is Protein translocase subunit SecA (Escherichia coli (strain K12)) (UniProt P10408). Briefly: Assay to Identify E. coli SecA ATPase Inhibitors. It counts as functional. The following applies: 30 µM.
Sequence of Protein translocase subunit SecA (Escherichia coli (strain K12)) (P10408 whole entry): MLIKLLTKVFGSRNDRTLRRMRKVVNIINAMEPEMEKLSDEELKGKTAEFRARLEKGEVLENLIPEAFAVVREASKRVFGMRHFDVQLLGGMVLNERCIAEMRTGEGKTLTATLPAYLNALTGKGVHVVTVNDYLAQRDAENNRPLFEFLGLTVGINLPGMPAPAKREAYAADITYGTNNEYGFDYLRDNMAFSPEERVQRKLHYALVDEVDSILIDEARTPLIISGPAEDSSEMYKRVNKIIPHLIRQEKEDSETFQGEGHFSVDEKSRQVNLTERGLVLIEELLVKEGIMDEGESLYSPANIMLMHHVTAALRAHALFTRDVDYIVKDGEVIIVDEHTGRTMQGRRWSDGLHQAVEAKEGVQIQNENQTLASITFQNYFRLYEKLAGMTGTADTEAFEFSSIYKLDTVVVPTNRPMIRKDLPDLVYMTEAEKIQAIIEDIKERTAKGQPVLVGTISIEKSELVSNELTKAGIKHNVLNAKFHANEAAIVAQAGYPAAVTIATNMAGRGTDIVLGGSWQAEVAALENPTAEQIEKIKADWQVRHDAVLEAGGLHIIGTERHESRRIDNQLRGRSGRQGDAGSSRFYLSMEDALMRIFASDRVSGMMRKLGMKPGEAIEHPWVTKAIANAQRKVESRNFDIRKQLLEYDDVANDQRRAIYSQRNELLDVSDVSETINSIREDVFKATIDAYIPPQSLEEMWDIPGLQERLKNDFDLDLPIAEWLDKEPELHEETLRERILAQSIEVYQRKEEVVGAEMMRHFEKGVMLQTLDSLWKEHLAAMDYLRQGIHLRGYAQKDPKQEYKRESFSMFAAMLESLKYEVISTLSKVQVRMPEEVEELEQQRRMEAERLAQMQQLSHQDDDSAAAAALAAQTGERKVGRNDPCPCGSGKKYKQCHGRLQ
Assay [2] concerns the target T1, Ubiquitin-activating enzyme e1, putative (Leishmania donovani (strain BPK282A1)) (UniProt E9BSI1).
T1 sequence (whole entry): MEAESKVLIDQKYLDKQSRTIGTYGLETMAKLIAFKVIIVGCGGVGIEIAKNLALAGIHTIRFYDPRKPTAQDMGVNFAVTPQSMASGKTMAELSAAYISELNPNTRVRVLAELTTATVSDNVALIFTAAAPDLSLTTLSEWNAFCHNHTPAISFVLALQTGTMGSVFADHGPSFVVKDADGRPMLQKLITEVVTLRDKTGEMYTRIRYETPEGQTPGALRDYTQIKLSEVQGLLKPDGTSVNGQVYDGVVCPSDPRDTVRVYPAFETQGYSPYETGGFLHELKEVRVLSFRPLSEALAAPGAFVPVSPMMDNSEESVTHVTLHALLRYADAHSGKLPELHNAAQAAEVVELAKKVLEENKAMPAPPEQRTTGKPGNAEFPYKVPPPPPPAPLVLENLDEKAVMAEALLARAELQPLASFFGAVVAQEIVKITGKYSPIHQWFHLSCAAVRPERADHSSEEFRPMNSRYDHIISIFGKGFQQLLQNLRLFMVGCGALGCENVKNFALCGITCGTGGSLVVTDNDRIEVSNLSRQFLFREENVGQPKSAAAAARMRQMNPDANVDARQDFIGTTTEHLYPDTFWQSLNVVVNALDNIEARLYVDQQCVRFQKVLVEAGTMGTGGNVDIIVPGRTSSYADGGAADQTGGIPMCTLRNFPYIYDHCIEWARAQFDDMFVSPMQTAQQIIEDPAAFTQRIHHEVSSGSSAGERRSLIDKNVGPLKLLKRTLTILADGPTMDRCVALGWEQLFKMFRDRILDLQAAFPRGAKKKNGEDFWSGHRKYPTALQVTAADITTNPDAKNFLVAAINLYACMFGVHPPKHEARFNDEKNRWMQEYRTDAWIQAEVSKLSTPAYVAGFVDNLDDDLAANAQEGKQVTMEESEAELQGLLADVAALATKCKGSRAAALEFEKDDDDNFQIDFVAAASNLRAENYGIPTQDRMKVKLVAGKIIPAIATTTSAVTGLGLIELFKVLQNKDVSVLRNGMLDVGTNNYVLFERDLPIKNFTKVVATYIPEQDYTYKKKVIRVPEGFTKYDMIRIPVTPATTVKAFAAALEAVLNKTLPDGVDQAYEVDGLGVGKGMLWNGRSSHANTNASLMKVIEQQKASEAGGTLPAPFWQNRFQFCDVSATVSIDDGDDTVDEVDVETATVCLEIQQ
Briefly: Leishmania donovani Ubiquitin Activating Enzyme (LdE1). It counts as functional. Conditions: 30 µM.

In assay [3] the target is AMP-activated protein kinase, AMPK (Homo sapiens) (UniProt P54646+O43741+P54619+Q9UGJ0+Q9Y478+Q13131+Q9UGI9). As to the kind of experiment: AMP-dependent Kinase enzyme assay. An in vitro enzyme assay that detects ADP turnover that is directly proportional to AMPK activity. This uses naive AMPK that is activated during the assay with MK-8722. Conditions: 30 µM. It counts as functional.

In assay [4] the target is Sialic acid-binding Ig-like lectin 9 (Homo sapiens) (UniProt Q9Y336). As to the kind of experiment: Hs-Siglec9 ALPHAscreen SOP 20170721. The following applies: 10 µM. In general terms: Alpha assays give light when donor and acceptor beads are brought close together.
Sequence of Sialic acid-binding Ig-like lectin 9 (Homo sapiens) (Q9Y336 whole entry): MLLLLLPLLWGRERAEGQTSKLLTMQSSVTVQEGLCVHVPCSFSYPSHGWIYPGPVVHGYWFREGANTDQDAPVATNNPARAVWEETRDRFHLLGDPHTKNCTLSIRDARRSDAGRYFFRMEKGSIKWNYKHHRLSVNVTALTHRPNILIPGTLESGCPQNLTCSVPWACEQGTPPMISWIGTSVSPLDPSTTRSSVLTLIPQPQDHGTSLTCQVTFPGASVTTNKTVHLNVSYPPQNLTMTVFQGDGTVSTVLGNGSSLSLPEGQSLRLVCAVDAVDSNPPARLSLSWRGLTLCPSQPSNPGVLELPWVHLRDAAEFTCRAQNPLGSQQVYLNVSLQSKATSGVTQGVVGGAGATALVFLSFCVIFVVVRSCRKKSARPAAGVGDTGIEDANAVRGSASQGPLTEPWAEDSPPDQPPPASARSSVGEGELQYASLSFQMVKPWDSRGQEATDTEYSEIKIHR
For the next assay, the system named is Trypanosoma cruzi. Briefly: Trypanosoma cruzi phosphomannomutase and mannose-1-phosphate guanylyltransferase assay. It counts as functional. The following applies: 10 µM.
Assay [5] addresses T2, Arginase-2, mitochondrial (Homo sapiens) (UniProt P78540).
T2 sequence (whole entry): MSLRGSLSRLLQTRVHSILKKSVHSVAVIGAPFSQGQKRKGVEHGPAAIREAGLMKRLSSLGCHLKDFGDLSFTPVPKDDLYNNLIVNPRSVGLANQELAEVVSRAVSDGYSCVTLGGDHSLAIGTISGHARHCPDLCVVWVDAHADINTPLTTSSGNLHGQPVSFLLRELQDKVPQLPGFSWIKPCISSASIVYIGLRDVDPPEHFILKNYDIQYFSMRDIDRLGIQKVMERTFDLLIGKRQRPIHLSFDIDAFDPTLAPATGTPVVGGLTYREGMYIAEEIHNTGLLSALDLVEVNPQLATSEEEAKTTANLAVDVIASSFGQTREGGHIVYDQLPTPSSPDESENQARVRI
Briefly: in vitro enzyme assay to detect the production of urea directly proportional to the activity of Arginase II. Further: in the data most compounds retested in dose-response had high values. Conditions: 33.3 µM. It counts as functional.

Assay [6] concerns the target T3, Proteasome subunit beta (Trypanosoma cruzi) (UniProt O96673).
T3 sequence (whole entry): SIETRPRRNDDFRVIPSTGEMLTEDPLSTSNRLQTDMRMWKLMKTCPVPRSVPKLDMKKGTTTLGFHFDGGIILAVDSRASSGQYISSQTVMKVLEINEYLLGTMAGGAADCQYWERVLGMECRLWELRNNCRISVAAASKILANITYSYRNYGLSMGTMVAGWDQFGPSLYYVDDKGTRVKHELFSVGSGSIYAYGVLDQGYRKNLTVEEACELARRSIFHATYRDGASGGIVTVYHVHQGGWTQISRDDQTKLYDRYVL
Briefly: Trypanosoma cruzi proteasome chymotrypsin-like activity (TcProtChymo) assay. Further: in the data most compounds retested in dose-response had high values. It counts as functional. Conditions: 9.37 µM.

The species entered for another assay is Homo sapiens. Briefly: To identify inhibition of the IFN signalling (Jak-Stat) pathway via expression of an eGFP reporter gene under the control of an IFN-stimulated response element (ISRE) containing MxA promoter. The following applies: 30 µM. It counts as functional.
Assay [7] addresses T4, Tyrosyl-tRNA synthetase, putative (Trypanosoma cruzi (strain CL Brener)) (UniProt Q4DSP6).
T4 sequence (whole entry): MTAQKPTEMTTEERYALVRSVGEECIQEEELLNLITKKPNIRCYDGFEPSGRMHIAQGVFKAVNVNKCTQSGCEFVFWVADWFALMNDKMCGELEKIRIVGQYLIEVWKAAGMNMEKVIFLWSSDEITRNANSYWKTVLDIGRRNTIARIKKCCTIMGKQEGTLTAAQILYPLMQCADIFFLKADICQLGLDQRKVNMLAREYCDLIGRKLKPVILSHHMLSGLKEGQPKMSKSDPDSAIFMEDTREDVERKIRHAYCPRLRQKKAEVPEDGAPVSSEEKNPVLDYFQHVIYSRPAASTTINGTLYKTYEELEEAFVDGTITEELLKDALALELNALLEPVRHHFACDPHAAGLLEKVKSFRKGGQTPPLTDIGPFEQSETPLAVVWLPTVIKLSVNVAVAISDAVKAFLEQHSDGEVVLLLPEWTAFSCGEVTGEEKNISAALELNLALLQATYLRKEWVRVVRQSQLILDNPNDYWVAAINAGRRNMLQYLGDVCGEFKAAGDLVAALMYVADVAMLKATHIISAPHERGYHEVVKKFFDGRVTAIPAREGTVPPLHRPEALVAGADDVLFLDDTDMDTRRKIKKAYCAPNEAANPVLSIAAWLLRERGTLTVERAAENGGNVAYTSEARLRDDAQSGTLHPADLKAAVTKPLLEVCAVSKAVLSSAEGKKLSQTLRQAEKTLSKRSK
As to the kind of experiment: Trypanosoma cruzi tyrosyl tRNA synthetase (TcYRS) _High Tyrosine SOP. Further: in the data most compounds retested in dose-response had high values. The following applies: 30 µM. It counts as functional.

In assay [8] the target is T4, Tyrosyl-tRNA synthetase, putative (Trypanosoma cruzi (strain CL Brener)). Briefly: Trypanosoma cruzi tyrosyl tRNA synthetase (TcYRS) SOP. It counts as functional. The following applies: 30 µM.
For assay [9], the target named is Chromo domain-containing protein 1 (Saccharomyces cerevisiae (strain ATCC 204508 / S288c) (Baker's yeast)) (UniProt P32657). Briefly: ScCHD-1 Enzyme Inhibition Assay. Further: in the data most compounds retested in dose-response had high values. Conditions: 30 µM. It counts as functional.
Sequence of Chromo domain-containing protein 1 (Saccharomyces cerevisiae (strain ATCC 204508 / S288c) (Baker's yeast)) (P32657 whole entry, the tested form may be a part): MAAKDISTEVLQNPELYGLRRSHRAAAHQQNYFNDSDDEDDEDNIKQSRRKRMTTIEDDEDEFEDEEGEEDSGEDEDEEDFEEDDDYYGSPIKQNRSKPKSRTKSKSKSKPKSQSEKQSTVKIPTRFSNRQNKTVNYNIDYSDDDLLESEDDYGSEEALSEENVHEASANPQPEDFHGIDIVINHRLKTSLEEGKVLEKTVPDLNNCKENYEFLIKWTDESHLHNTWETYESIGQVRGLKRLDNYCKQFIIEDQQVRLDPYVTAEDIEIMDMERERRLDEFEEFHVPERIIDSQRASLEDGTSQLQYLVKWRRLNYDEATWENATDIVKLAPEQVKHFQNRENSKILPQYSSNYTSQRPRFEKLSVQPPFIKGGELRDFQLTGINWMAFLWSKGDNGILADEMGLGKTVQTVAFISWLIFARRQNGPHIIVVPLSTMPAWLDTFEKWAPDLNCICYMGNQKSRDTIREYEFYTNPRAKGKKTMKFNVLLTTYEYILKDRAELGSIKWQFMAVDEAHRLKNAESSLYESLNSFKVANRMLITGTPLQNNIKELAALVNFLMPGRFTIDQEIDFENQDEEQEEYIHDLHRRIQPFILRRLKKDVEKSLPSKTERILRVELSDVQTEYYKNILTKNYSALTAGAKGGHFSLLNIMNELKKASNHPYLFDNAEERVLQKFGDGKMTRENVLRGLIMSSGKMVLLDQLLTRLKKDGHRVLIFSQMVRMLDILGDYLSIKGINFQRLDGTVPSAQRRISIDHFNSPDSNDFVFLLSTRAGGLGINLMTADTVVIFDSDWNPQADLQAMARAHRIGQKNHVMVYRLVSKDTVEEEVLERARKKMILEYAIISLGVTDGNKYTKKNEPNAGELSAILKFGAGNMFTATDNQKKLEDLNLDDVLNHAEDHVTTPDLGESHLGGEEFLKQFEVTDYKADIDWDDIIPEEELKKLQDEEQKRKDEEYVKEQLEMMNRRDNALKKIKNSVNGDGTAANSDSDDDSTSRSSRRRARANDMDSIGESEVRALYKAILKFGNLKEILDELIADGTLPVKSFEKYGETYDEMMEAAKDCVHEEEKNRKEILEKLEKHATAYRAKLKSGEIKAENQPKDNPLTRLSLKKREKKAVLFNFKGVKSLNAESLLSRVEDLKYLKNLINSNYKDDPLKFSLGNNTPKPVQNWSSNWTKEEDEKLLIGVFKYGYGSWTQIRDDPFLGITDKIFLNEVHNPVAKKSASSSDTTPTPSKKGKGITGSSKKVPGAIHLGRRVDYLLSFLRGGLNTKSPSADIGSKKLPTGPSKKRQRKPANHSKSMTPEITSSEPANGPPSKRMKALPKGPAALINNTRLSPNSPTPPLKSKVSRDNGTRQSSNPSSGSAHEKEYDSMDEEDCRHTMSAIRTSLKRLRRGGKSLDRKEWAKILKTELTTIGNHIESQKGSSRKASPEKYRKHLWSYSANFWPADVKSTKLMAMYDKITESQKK

`COc1ccc(C2=CCN(C(=O)C3CCN(C)C(=O)C3)CC2)cc1` (stereo not drawn): the Percent Effect in [1] was -3.77%; in assay [2], 15.8%; in assay [3], 2.43%; in [4], -4.29%; with Trypanosoma cruzi, 9.06%; in [5] it was 1.8%. The Percent Effect in [6] was 7.19%; in the assay filed under Homo sapiens, 6.58%; in assay [7], 7.39%; in [8], 16.1%; in [9], -5.39%.

Regarding `COc1c(C2CCCN2CC(=O)Nc2cc(C)no2)c(C)nn1C` (stereo not drawn), the Percent Effect in assay [1] was -5.41%; in [2] it was 13.5%; in [3], -3.77%; in assay [4] it was 4.82%; in the assay on Trypanosoma cruzi, -4.74%; in assay [5], -2.03%. The Percent Effect in [6] came to 6.82%; in the assay listed under Homo sapiens, 0.794%; in assay [7] it was 5.94%; in assay [8], 11%; in assay [9] it was 3.98%.

Regarding `CC(C)Oc1ncccc1CNC(=O)C1CCCN(C(=O)C2CC2)C1` (stereo not drawn), the Percent Effect was -5.21% in assay [1]; 5.26% in assay [2]; -7.89% in assay [3]; -1.61% in assay [4]; -4.89% with Trypanosoma cruzi; 0% in [5]. For the same molecule, the Percent Effect in [6] is 7.52%; in the assay listed under Homo sapiens, 24.1%; in [7], 2.45%; in [8], 7.32%; in assay [9] it was -4.9%.

As to `Cc1[nH]c(=O)[nH]c(=O)c1CN1CCCC(CCc2ccccc2)C1` (stereo not drawn), the Percent Effect was -1.15% in assay [1]; 2.7% in assay [2]; -3.11% in assay [3]; 8.59% in assay [4]; -5.02% in the assay with Trypanosoma cruzi; 0.952% in assay [5]. Besides, the Percent Effect was 18.1% in [6]; -0.602% in the assay listed under Homo sapiens; 4.76% in [7]; 17.1% in [8]; -3.68% in [9].

Take `Cc1cnc(CN(C)C2CCN(CC(=O)Nc3nncs3)C2)o1` (stereo not drawn): the Percent Effect was -0.539% in [1]; 22.8% in assay [2]; -11% in assay [3]; -8.69% in assay [4]; -2.74% in the assay on Trypanosoma cruzi; 1.14% in assay [5]. Besides, the Percent Effect was 5% in assay [6]; 5.59% in the assay filed under Homo sapiens; 12.3% in assay [7]; 21.5% in assay [8]; -9.12% in assay [9].

For `CS(=O)(=O)NCC1CCCN(C(=O)Nc2ccccc2Cl)C1` (stereo not drawn), the Percent Effect was -1.65% in assay [1]; 13.2% in assay [2]; 8.6% in [3]; 0.518% in assay [4]; 1.66% with Trypanosoma cruzi; -5.92% in [5]. Besides, the Percent Effect in [6] was 15.2%; in the assay listed under Homo sapiens it was 29.4%; in assay [7], 7.45%; in assay [8], 18.2%; in assay [9], -7.52%.

For `CC(NC(=O)NCCn1ccnc1)c1ccc2c(c1)NC(=O)CO2` (stereo not drawn), the Percent Effect in assay [1] is -4.14%; in assay [2], 10.1%; in assay [3], 1.48%; in [4] it was 0.18%; with Trypanosoma cruzi, -7.65%; in assay [5], -1.52%. For the same molecule, the Percent Effect was -0.409% in assay [6]; 17.8% in the assay listed under Homo sapiens; 0.493% in assay [7]; 13.9% in [8]; -1.54% in [9].

As to `Cc1ncc(CNC(=O)CCc2cccc(F)c2)c(C2CCCN2C)n1` (stereo not drawn), the Percent Effect in [1] was -7.92%; in assay [2], 9.46%; in [3], -0.703%; in [4], 1.74%; in the assay with Trypanosoma cruzi, 0.988%; in assay [5], -3.94%. Also, the Percent Effect is 5.15% in assay [6]; 2.42% in the assay filed under Homo sapiens; 2.15% in assay [7]; 9.09% in assay [8]; -19.1% in [9].
